Structures are written as SMILES. Results filed as inconclusive are left out. Calls of active or inactive are those of the source. The call rests on the fitted dose curve; in most records, active means well fitted inhibition curve with a large enough effect; inconclusive means small, poorly fitted or top-dose-only effect; inactive means flat fitted curve, though single readings scatter.
On the % scale 0 is the no-effect control and ±100 the full control effect; potency means the concentration at half of the fitted maximal effect.

Sequence of Glutathione peroxidase 1 (Homo sapiens) (P07203 whole entry, looked up): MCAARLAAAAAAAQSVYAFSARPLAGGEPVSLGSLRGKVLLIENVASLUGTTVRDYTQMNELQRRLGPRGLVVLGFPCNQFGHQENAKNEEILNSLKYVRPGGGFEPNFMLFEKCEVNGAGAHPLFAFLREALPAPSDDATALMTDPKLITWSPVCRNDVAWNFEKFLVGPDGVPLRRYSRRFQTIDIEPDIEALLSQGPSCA

This experiment has as its target Glutathione peroxidase 1 (Homo sapiens) (UniProt P07203). Description: Primary qHTS Assay for Inhibitors of Recombinant Selenoprotein Glutathione Peroxidase 1 (GPX1) (AID 1845191). Further: nearly all actives have a fitted effect of over 65% in size. The conditions noted are these: recombinant GPX1, GR-coupled NADPH fluorescence, 15 min; series mostly up to 48.8 µM; activity, negative = inhibition: at the top concentration. Summed up: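 NADPH consumption tracked by fluorescence at 340/450 nm between t=0 and t=15 min, room temperature. Final mix: 10 nM GPX1, 100 nM glutathione reductase, 1 mM GSH, 0.5 mM NADPH, 0.5 mM cumene hydroperoxide, 0.01% BSA; 30 min compound–enzyme preincubation.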
(qHTS replaces the single test concentration by a dilution series.)
As for `CC1C(=O)N(C)C(=O)c2nc[nH]c21` (stereo unspecified), the “activity, negative = inhibition” value is -34.5% (inactive).

Consider `[Li+]`, for which the outcome was inactive.

As to `CC(C)Cn1c(=O)n(C)c(=O)c2[nH]cnc21`, the “activity, negative = inhibition” value was 3% (inactive). Consider `Clc1nccc2c1ccc1ccccc12`, for which the “activity, negative = inhibition” value was -4.01% (inactive). As to `NCCCCN`, the “activity, negative = inhibition” value was -23.5% (inactive). `Cc1ccc2c(c1)C(N1CCN(C)CC1)=Nc1cccnc1N2`: the “activity, negative = inhibition” value is -10.9% (inactive). As for `CCCCCCCCCCCCCCCCCCOC[C@H](COP(=O)([O-])OCC[N+](C)(C)C)OC`, the “activity, negative = inhibition” value is -7.25% (inactive). Turning to `CN[C@H](CC(=O)O)C(=O)O`, the result was inactive.

With `CCCCCCCCCCC(C)(C)C(=O)Nc1c(OC)cc(OC)cc1OC`, the result was inactive.

Turning to `COc1cc(/C=C(\C#N)C(=O)Nc2nnc(C(F)(F)F)s2)ccc1OCc1ccc(C(F)(F)F)cc1C(F)(F)F`, the Potency result is “inactive”. With `O=C(O)c1ccccc1Nc1cccc(OCc2ccc3ccccc3n2)c1`, the “activity, negative = inhibition” value was -6.98% (inactive). Consider `COc1cc([C@@H]2c3cc4c(cc3[C@H](O)C3COC(=O)[C@@H]32)OCO4)cc(OC)c1OC` (stereo partly specified), for which the outcome was inactive. With `O=C(c1ccc2c(c1)OCCO2)N1CCCCC1`, the outcome was inactive.

For `CO/N=C(\C(=O)N[C@@H]1C(=O)N2C(C(=O)O)=C(CSc3nc(=O)c(O)nn3C)CSC12)c1csc(N)n1` (stereo partly specified), the Potency was 25.1 µM (active).

Take `Oc1cc(O)c2c(c1)O[C@H](c1ccc(O)c(O)c1)[C@@H](O)C2`: the “activity, negative = inhibition” value was 1.78% (inactive).

With `N=S(=O)(O)Cc1noc2ccccc12`, the outcome was inactive.

The record behind these values is PubChem BioAssay (NCATS).
